# The list is not random: actives were taken first. Their share in the collection is about 27%.
# CYP2C9 activ = human CYP2C9 activators, primary screen, biochemical, luminescence; 96,000 compounds, 1.4% hits; recombinant CYP2C9, luciferin-H conversion; stronger effect = higher value; factor 1 = untreated enzyme, 0 = blocked; activation factor at 5 µM;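 active means activation factor of 2 or more for CYP2C9 at a 5 µM dose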;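 further: 0 = sulfaphenazole-blocked wells and 1 = vehicle-only wells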
# Target sequence (P11712 whole entry, looked up): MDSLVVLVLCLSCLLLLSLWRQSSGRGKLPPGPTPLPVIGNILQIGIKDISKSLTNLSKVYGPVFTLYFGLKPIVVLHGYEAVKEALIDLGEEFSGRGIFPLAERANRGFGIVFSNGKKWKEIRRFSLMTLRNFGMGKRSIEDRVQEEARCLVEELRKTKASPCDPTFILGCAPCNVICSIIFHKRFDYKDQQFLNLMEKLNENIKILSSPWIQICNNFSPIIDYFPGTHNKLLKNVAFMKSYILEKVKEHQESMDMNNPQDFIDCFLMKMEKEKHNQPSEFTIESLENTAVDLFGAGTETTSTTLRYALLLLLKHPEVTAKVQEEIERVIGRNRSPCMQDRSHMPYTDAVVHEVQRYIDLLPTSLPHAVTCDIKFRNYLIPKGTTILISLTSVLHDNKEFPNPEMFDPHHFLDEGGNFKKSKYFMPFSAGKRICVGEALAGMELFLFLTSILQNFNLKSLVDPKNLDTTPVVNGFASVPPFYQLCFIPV
# Cav3 T inh = Cav3.2 calcium influx blockers – cell-based, Fluo-4 calcium fluorescence, FDSS, MLSMR library, primary screen; B-score at 10 µM; Cav3.2-expressing cells; stronger effect = lower value; Voltage-dependent T-type calcium channel subunit alpha-1H (Homo sapiens), O95180; 100,000 compounds, 4% hits;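 active means single-dose well whose peak fluorescence ratio is a statistical outlier from its plate by either plate-standardised score or position-corrected B-score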
# CYP2C9 inh = blockers of cytochrome P450 2C9 activity – biochemical, luminescence, ADME assay, primary screen | P11712 | CYP2C9 Supersomes, luciferin-H conversion | inhibition, % at 5 µM | 96,000 compounds, 20% hits | AID 777, 2007;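 active means blocking of liver enzyme CYP2C9 beyond about 50% at 5 µM, limit read from the data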
# CYP2C19 inh = blockers of cytochrome P450 2C19 activity – biochemical, luminescence, ADME assay, primary screen. CYP2C19 Supersomes, luciferin-H EGE luminescence, 30 min. inhibition, % at 5 µM. 96,000 compounds, 21% hits;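 active means CYP2C19 inhibition above a set limit at 5 µM in the primary screen, cut at about 50% in these data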;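 further: plate controls were negative control wells for no effect and 2.5 mM tranylcypromine positive control for full effect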
# CYP2C19 activ = human CYP2C19 activators, primary screen, biochemical, luminescence | Cytochrome P450 2C19 (Homo sapiens), P33261 | recombinant CYP2C19, luciferin-H EGE luminescence; stronger effect = higher value; 0 = fully inhibited enzyme, 1 = untreated enzyme | activation factor at 5 µM | 96,000 tested, under 10 active | AID 1025, 2008;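 active means activation factor of at least 2 at 5 µM in the primary screen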;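 further: 0 = wells with 2.5 mM tranylcypromine and 1 = vehicle-only wells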
# Active calls of the source: *; nt = no result given.
SMILES,CYP2C9 activ,Cav3 T inh,CYP2C9 inh,CYP2C19 inh,CYP2C19 activ
COc1ccc(NC(=O)c2ccccc2NC(=O)c2ccco2)c(OC)c1,0.4,-0.42,59*,24,0.8
CC1(C)Cc2ccccc2C2CC(O)C(=O)N21 (stereo unspecified),1.1,0.69,-9,-6,1.1
O=C(Cn1ncc2c1-c1ccccc1OC2)N(Cc1ccco1)C1CCCCC1,0.6,-2.3,36,19,0.8
NC(=O)C1CCN(C(=O)CN2CCN(c3cccc(C(F)(F)F)c3)CC2)CC1,1,0.34,0,-6,1.1
Oc1ccc(Br)cc1CNn1cnnc1,1,-3.8*,0,1,1
Cc1ccc(C(=O)Nc2nc(=O)n(C(=O)c3ccccc3Cl)s2)cc1,0.1,-6.1*,94*,66*,0.3
C=CCN(CC=C)C(=O)C(=O)c1cc(C)n(-c2ccc([N+](=O)[O-])cc2)c1C,0.6,nt,44,98*,0
c1cnc2ccc(C(c3nnnn3C3CCCCC3)N3CCCCC3)cc2c1 (stereo unspecified),nt,-4.7*,nt,nt,nt
CCCCCCC(=O)c1c(C)[nH]c(C(=O)OCC)c1C,0.3,-2.2,71*,25,0.8
COCCCNc1nc2c(-c3cccc(C)c3)nnn2c2ccccc12,nt,0.3,nt,nt,nt
Cc1cccc(NC(=O)CCCN2C(=O)c3ccccc3C2=O)n1,0.7,-0.00058,26,16,0.8
c1ccc(-c2nc(NCCCN3CCOCC3)c3ccccc3n2)cc1,1,1.3,3,24,0.8
CCOC(=O)C(=O)Nc1nnc(CCc2ccccc2)s1,nt,0.65,nt,nt,nt
O=C(NCc1ccccc1)C1(C(F)(F)F)C/C(=C\CCO)CCCO1 (stereo unspecified),nt,0.38,nt,nt,nt
Cc1ccc(OCC(=O)N2CCCCCC2)c(C)c1,1.2,-0.5,-20,80*,0.2
CC(C)CCNC(=O)[C@H](CSCc1ccccc1)N1Cc2ccccc2C1=O,nt,-3.8*,nt,nt,nt
CC(C)(C)C1(C)OC(C(=O)NC2CCCCC2)C(C(=O)NC2CCCCC2)O1 (stereo unspecified),0.9,-0.43,12,18,0.8
Cn1nc(OC(=O)Nc2ccc(Cl)cc2)cc1C(F)(F)F,0.7,-0.1,30,20,0.8
O=C(c1ccco1)N1CCN(c2ccccc2F)CC1,1.2,-0.06,-16,14,0.9
N#Cc1nc(-c2ccco2)oc1N1CCN(c2cccc(Cl)c2)CC1,0.3,-2.9,69*,76*,0.2
COc1ccc(/C(O)=C/Sc2nnc(Cc3ccccc3)o2)cc1,1.7,nt,-72,31,0.7
COc1cc2c3nnc(-c4ccc(F)cc4)c-3cn(Cc3ccccc3)c2cc1OC,0.7,nt,29,3,1
CC(C)(C)SCCNS(=O)(=O)c1ccc(F)cc1,0.6,-0.54,40,14,0.9
O=C(CN(Cc1ccco1)C(=O)Cn1nnc(-c2ccc(F)cc2)n1)NC1CCCC1,0.6,nt,39,15,0.9
CCCc1nnc(NC(=O)CCC(=O)N2CCN(c3ccccn3)CC2)s1,0.9,0.16,13,-2,1
CC(C)CCOCc1nc2sc3c(c2c(=O)[nH]1)CCC(C)C3 (stereo unspecified),0.3,0.044,72*,54*,0.5
O=S(=O)(c1ccc(Oc2ncnc3scc(-c4ccccc4)c23)cc1)N1CCOCC1,0.3,-2.9,73*,72*,0.3
COc1ccc(NC(=S)NCCC(c2ccccc2)c2ccccc2)c(OC)c1,0.1,-1.6,86*,99*,0
CCN(CC)S(=O)(=O)c1ccc2c(c1)C(=NO)c1cc(S(=O)(=O)N(CC)CC)ccc1-2,nt,-5.7*,nt,nt,nt
